High-throughput results as filed in PubChem BioAssay.
Epigenetic reg = epigenetic control regulation, reporter derepression | 280,000 compounds, 0.2% hits | Potency, µM (highest dose often 53.9 µM), most hits filed as activators | murine LDR cells, GFP reporter derepression, 30 h; note: nearly all actives have a fitted effect of over 60% in size
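In this reporter-derepression format, murine cells bearing a silenced integrated CMV-GFP locus incubate with test compound (30 h, 37 C), then are washed and imaged; fluorescent objects of 20–120 um count as induced cells.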
KAT2A inh = blocks human GCN5L2 histone acetyltransferase; GCN5L2 HAT assay, ThioGlo1 CoA-SH fluorescence; 390,000 compounds, 0.21% hits; Q92830; Potency, µM (doses to about 58.9 µM), most hits filed as inhibitors; AID 504327
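qHTS, 1536-well. 20nM enzyme, pH 7.5 HEPES/EDTA/Tween-20 buffer; 15 min compound preinc., RT. Start: 75uM H3(1-25), 70uM AcCoA, 50uM ThioGlo1. Read Ex340/Em540 at t=0 (autofluorescence flag) and t=20 min.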
Sfp inh = Sfp phosphopantetheinyl transferase inhibition; Biochemical Sfp PPTase activity, qHTS; Potency, µM, most hits filed as inhibitors; 310,000 compounds, 3.5% hits;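 note: the enzyme is Sfp with the accession as filed and its product quenches rhodamine fluorescence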
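Compounds were incubated with enzyme (final 15 nM) for 15 min at room temperature before substrate addition started the reaction. Fluorescence at 525 nm excitation, 598 nm emission was recorded immediately and after 30 minutes.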
NPSR antag = blocks cAMP signaling of the human neuropeptide S receptor; Q6W5P4; CHO-NPSR cells, cAMP TR-FRET, antagonist mode; Potency, µM (highest dose often 38.3 µM), usual class: inhibitors; 220,000 compounds, 1% hits; AID 1461; note: nearly all actives have a fitted effect of over 50% in size
Target sequence (Q6W5P4 whole entry, looked up): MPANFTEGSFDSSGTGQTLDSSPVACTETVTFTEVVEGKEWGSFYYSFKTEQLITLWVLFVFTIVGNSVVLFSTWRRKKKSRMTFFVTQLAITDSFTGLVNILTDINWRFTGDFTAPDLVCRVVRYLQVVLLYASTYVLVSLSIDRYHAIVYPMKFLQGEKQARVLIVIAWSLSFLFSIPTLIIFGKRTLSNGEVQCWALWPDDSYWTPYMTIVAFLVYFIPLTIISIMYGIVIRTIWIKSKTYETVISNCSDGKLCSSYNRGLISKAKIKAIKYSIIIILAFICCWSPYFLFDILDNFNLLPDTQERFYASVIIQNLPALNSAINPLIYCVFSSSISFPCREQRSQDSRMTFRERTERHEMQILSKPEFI
JMJD2E inh = inhibitors of human JMJD2E histone demethylase; 230,000 compounds, 1.6% hits; JMJD2E catalytic domain, FDH-coupled NADH fluorescence (FDH is formaldehyde dehydrogenase); Potency, µM (top dose mostly 57.1 µM), most hits filed as inhibitors; active = well fitted inhibition curve with a large enough effect, not every such curve was filed as active; inconclusive = small, poorly fitted or top-dose-only effect, or another doubt; inactive = no such curve, though single readings can be large or run the other way; note: nearly all actives have a fitted effect of over 50% in size
Target sequence (B2RXH2 1-337 limits assumed): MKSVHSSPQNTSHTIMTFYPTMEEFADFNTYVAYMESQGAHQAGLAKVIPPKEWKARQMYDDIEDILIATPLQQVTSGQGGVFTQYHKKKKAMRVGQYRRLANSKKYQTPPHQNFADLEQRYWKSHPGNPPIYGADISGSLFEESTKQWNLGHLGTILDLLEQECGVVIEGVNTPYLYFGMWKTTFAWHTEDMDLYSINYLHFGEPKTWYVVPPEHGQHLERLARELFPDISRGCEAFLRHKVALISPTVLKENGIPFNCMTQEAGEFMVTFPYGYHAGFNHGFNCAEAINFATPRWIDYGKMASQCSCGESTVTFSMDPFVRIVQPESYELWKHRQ
IMPase Li cell = cell-permeable IMPase inhibitors with lithium potentiation; Potency, µM (titrated, usually from 59.4 µM), most hits filed as inhibitors; CHO-M1 cells, IP1 TR-FRET (IP-One), carbachol + lithium; 210,000 compounds, 0.35% hits;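 note: IP1 builds up when IMPase is blocked and the TR-FRET signal falls; nearly all actives have a fitted effect of over 50% in size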
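IP1 accumulation measured by competitive TR-FRET in lysed CHO-M1 cells after 30 min compound exposure at 37C, with a small lithium addition to potentiate weak responses. Hill-equation AC50 from ratio and donor-channel data.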
Numbers stand for hits; n = inactive; u = inconclusive; x = no result shown; [ ] = dose if it differs, or a comment. An excerpt weighted towards active compounds, which were near 3.6% of everything screened. Unless noted, calls come from the whole dose curve; as a rule, active = well fitted curve in the direction sought with a large enough effect; inconclusive = small, poorly fitted or top-dose-only effect, or another doubt; inactive = no such curve, though single readings can be large; an effect the other way counts as inactive or inconclusive.

SMILES	Epigenetic reg	KAT2A inh	Sfp inh	NPSR antag	JMJD2E inh	IMPase Li cell
CCOC(=O)/C(C#N)=C1/C=Nc2ccccc2N1	n	u	n	n	n	n
O=C(/C=C/c1ccc(Br)o1)NCCCN1CCOCC1	n	n	17.8µM	n	u	n
C/C(=N\Nc1nc(C(C)(C)C)cs1)c1ccc(O)cc1	x	n	50.1µM	x	x	x
CC(=O)NNC(=S)NC(=O)c1cccc([N+](=O)[O-])c1	n	u	11µM	n	n	n
CC(=O)NC(c1cc(F)c2cccnc2c1O)C(C)C (stereo unspecified)	x	n	x	x	x	x
CN1CCc2c(sc(N)c2C(=O)O)C1	n	n	28µM	n	u	n
Cc1ccc2c(C)nc(Nc3nc(CSc4nc5ccccc5[nH]4)cc(=O)[nH]3)nc2c1	35µM	n	n	n	n	n
N#CC1=C(S)N(c2ccccc2)C(c2ccc(-c3cccc(Cl)c3)o2)NC1=O (stereo unspecified)	n	n	28µM	n	n	n
Cc1ccc(C(C[N+](=O)[O-])Sc2ccc(N)cc2)cc1 (stereo unspecified)	n	n	5.6µM	u	n	x
Oc1ccccc1N=Cc1c(O)ccc2ccccc12	u	n	n	n	25µM	x
CCc1cccc2cc3c(N)c(C(=O)Nc4ccc(S(=O)(=O)N5CCCC5)cc4)sc3nc12	11.2µM	n	n	n	n	u
Cc1cccc(C)c1NC(=O)CSCC(=O)O	n	n	n	n	n	n
COc1ncc2nc(-c3ccc(Cl)cc3)c(=O)n(Cc3cccs3)c2n1	x	n	n	x	x	n
COc1cc([N+](=O)[O-])cc2sc(NC(C)=O)nc12	n	n	39.8µM	n	n	x
CCOc1cc2[nH]c(=S)n(CCC(=O)NCc3ccco3)c(=O)c2cc1OCC	n	n	n	n	n	u
N#Cc1c(NC(=O)CCCC(=O)O)sc2c1CCCCC2	n	n	56µM	n	n	n
COC(=O)c1sccc1NC(=O)c1cc(-c2cccc(C)c2)nc2ccccc12	n	n	16µM	n	u	n
CSCC[C@H](N)C(=O)N[C@@H](CCC(=O)O)C(=O)N[C@H](C(=O)NCC(=O)N[C@@H](Cc1c[nH]c2ccccc12)C(=O)N[C@@H](Cc1ccc(O)cc1)C(=O)N[C@@H](CCCNC(=N)N)C(=O)N[C@@H](CO)C(=O)N1CCC[C@H]1C(=O)N[C@@H](Cc1ccccc1)C(=O)N[C@@H](CO)C(=O)N[C@@H](CCCNC(=N)N)C(=O)N[C@H](C(=O)N[C@H](C(=O)N[C@@H](Cc1cnc[nH]1)C(=O)N[C@@H](CC(C)C)C(=O)N[C@@H](Cc1ccc(O)cc1)C(=O)N[C@@H](CCCNC(=N)N)C(=O)N[C@@H](CC(N)=O)C(=O)NCC(=O)N[C@@H](CCCCN)C(=O)O)C(C)C)C(C)C)C(C)C	x	n	n	x	x	x
Cc1cc2nc3c(=O)[nH]c(=O)nc-3n(C[C@H](O)[C@H](O)[C@H](O)COP(=O)(O)OP(=O)(O)OC[C@H]3O[C@@H](n4cnc5c(N)ncnc54)[C@H](O)[C@@H]3O)c2cc1C	x	n	n	x	x	x
O=Cc1ccc(N2N=C(c3ccccc3)CC2c2ccccc2)cc1 (stereo unspecified)	x	n	n	x	x	x
O=C(NCCc1ccccc1)c1ccc(Nc2nc3ccccc3n3nnnc23)cc1	n	n	x	x	x	x
CCCCNC(=O)CN1CCN(Cc2ccc3cc(OC)ccc3c2)CC1	x	n	79µM	x	x	x
CCN(CC)CCCCNC(=O)c1ccc(Cc2nc3ccccc3[nH]2)cc1	n	x	x	x	x	x
COC(=O)C(NS(=O)(=O)c1ccc(C)cc1)c1ccccc1 (stereo unspecified)	n	n	n	n	n	n
O=C(COc1ccccc1)Nc1ccc(-c2nnc(-c3ccco3)o2)cc1	n	n	n	n	u	12.6µM
SMILES	Epigenetic reg	KAT2A inh	Sfp inh	NPSR antag	JMJD2E inh	IMPase Li cell
COc1ccc(NC(=O)c2cc(OCCCN(C)C)nn2Cc2ccccc2)cc1	x	n	n	x	x	x
S=c1[nH]nc(-c2cc(-c3ccccc3)n[nH]2)n1/N=C/c1c(Cl)cccc1Cl	n	n	39.8µM	u	n	x
Brc1ccc(OCc2ccccc2)c(CNCc2ccncc2)c1	n	n	79.4µM	n	n	n
CCCC(=O)C1=C(c2ccccc2)C(C#N)(C#N)C(C#N)=C1N	n	n	28µM	n	u	n
O=c1ccc2ccc(O[C@@H]3O[C@H](CO)[C@@H](O)[C@H](O)[C@H]3O)c(O)c2o1	n	n	n	x	n	n
CCN1C(=O)[C@H]2[C@H]3[C@H](O)[C@H](O)C/C(=N/OC[C@@H]4O[C@H](c5ccccc5)C=C[C@@H]4Oc4ccc(OC)cc4)[C@@H]3CC[C@@H]2C1=O	n[10.1 µM]	x	n	x	x	x
N#Cc1ccc(CSc2nnc(Cc3cccs3)n2Cc2ccco2)cc1	n	n	14µM	n	n	n
Cc1nc(CCNC(=O)c2cc(COc3ccc(F)cc3Cl)on2)sc1C	n	n	40µM	n	u	x
Oc1c(C(c2ccccc2)N2CCc3ccccc3C2)sc2ncnn12 (stereo unspecified)	n	n	79µM	n	n	n
O=C(CSc1ccccn1)c1ccc(F)cc1	n	n	u	n	n	n
CCOC(=O)c1c(NC(=O)/C=C/C(=O)O)sc(C)c1-c1ccc(C)c(C)c1	n	n	25.1µM	u	n	x
Cc1cccc2cc(C#N)c(SCC(=O)N3CC(=O)Nc4ccccc43)nc12	20µM	n	n	u	u	n
COCCCN1C(=O)C(=O)/C(=C(/O)c2ccc(OC)cc2C)C1c1cccnc1 (stereo unspecified)	n	n	n	n	n	u
CC1(C)CC(=O)C2=C(C1)Nc1ccccc1NC2	n	n	n	n	n	n
CCN=c1scc(-c2ccc(F)cc2)n1/N=C/c1ccccn1	n	n	u	n	n	n
COc1cc(Nc2ncc3c(n2)CCN(Cc2ccc(OC(C)C)c(OC)c2)C3)cc(OC)c1	n	n	x	x	x	x
COC(=O)c1cc(=O)nc2sc(-c3ccc(F)cc3)nn12	n	n	22.4µM	n	u	x
O=C(CSc1ccc(-c2nc3ccccc3[nH]2)cn1)Nc1ccc2c(c1)OCCO2	n	n	n	n	x	8.91µM
Nc1c(S(=O)(=O)c2cccs2)c2nc3ccccc3nc2n1/N=C/c1cccc(O)c1	n	n	n	7.9µM	u	n
O=C(CNS(=O)(=O)c1ccccc1)OCC(=O)c1ccc(Br)cc1	x	n	n	x	x	x
S=c1cnc2ccccc2[nH]1	n[10.1 µM]	n	20µM	n	11µM	n
COc1ccc2oc(C(=O)c3ccccc3)c(N)c2c1	n	n	n	n	u	n
Cc1cccc(N2C(S)=C(C#N)C(=O)NC2c2ccco2)c1 (stereo unspecified)	n	n	n	n	u	u
COC(=O)c1cc(O)cc(OC)c1C(=O)c1c(O)cc(C)cc1O	n	n	n	n	n	x
O=C(Nc1ccc(Oc2ccccc2)cc1)c1ccc(F)c(S(=O)(=O)N2CCN(c3ccccc3F)CC2)c1	n	n	x	x	x	x
COc1cccc(C(=O)C(C#N)=C(SC)SC)c1	n	n	4µM	u	n	x
COc1ccccc1N1CCN(c2ncnc3c2c(-c2ccccc2)cn3-c2cccc(C)c2)CC1	n	n	x	x	x	x
COc1ccc(Cn2c(-c3ccco3)nc3c(c(=O)c4ccccc4n3C)c2=O)cc1	n	u	n	n	u	x
CCC(=O)N1c2ccccc2CC1C(=O)NCCc1ccccc1Cl (stereo unspecified)	n	n	x	x	x	x
